This excerpt belongs to a sample that is enriched for hits.
Dicer processing – inhibitors of human Dicer processing of pre-microRNA; Q9UPY3; cat-ELCCA pre-miR-21 Dicer processing, chemiluminescence; stronger effect = higher value; z-score at 25 µM; 6% of 47,000 active; AID 1347074; in the data active = z-score above about 3, passing the limit was not always enough;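 note: plate controls were vehicle for no effect and no enzyme for full effect; higher signal means more uncleaved substrate so more Dicer inhibition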
* hit, by the source's call.

SMILES	Dicer processing
COc1ccc(C(=O)CCC(=O)CCC(=O)O)cc1	0.06
CSC(SC)=C(C#N)C(=O)c1cccc(C)c1	-0.63
C=CCNC(=S)N1N=C2c3ccccc3CCC2C1c1cccs1 (stereo not given)	44.5
Cc1nc(Nc2nc(-c3ccc(F)cc3)cc(=O)[nH]2)nc2ccccc12	-1.22
C=CCSc1nnc2c(n1)OC(c1ccc(N(C)C)cc1)N(C(C)=O)c1ccccc1-2 (stereo not given)	-0.47
Cc1ccc(C(=O)NC(Nc2ccc(F)cc2)(C(F)(F)F)C(F)(F)F)cc1	0.65
Cc1[nH]c2ccccc2c1C(=O)CN1CCN(c2ccccn2)CC1	1.49
COc1ccc(OC(=O)N2CCOCC2)cc1	4.98*
O=C1Nc2ccccc2/C1=C/c1cnc(-c2ccccc2)[nH]1	3.3*
O=C(C1=C(O)C(=O)N(CCCn2ccnc2)C1c1cccnc1)c1cc2ccccc2o1 (stereo not given)	-0.82
CC(=O)[C@H]1CC[C@H]2[C@@H]3CCC4=CC(=O)CC[C@]4(C)[C@H]3CC[C@]12C	1.4
CN1C(=O)CC(c2ccsc2)Sc2ccccc21 (stereo not given)	0.73
Cc1c(-c2cc(C(F)(F)F)n3nc(-c4cccs4)cc3n2)sc2ccc(Cl)cc12	-5.65
CC(C)Cc1ccc(C(C)/C(N)=N/O)cc1 (stereo not given)	-0.66
O=[N+]([O-])c1ccc(NS(=O)(=O)c2ccc(Cl)cc2)c(Cl)c1	0.14
N#Cc1c(NC(=O)COc2ccc(Cl)cc2)sc2c1CCCC2	-0.23
CCCN(CCC)CC(O)Cn1cnc2c1c(=O)n(C)c(=O)n2C (stereo not given)	1.52
CCS(=O)(=O)N1CCN(Cc2cc(Br)ccc2O)CC1	4.87*
CCCOc1ccc(-c2cn3ccccc3n2)cc1	3.86*
CC1Oc2ccc(C(=O)CCC(=O)O)cc2NC1=O (stereo not given)	-0.33
CCOC(=O)c1c[nH]c2c(C)ccc(C)c2c1=O	0.1
Cc1cc(=O)n(-c2nc3ccccc3[nH]2)[nH]1	4.29*
O=[N+]([O-])c1cc(Cl)c(-n2cccc2)cc1Oc1ccc(Cl)cc1	0.95
COc1ccc(Br)cc1CN1CCN(Cc2ccncc2)CC1	2.07
CCC(Nc1nc(-c2ccccc2)nc2ccccc12)C(=O)O (stereo not given)	-1.07
SMILES	Dicer processing
CCOC(=O)c1sc(=S)n(C)c1C	2.89
CCOC(=O)c1ccc(NC(=S)NC(C)(C)CO)cc1	-1.48
COc1ccc(C2Nc3ccccc3NC3=C2C(=O)CC(c2cccs2)C3)cc1 (stereo not given)	23.9
CCOc1nc(C)ccc1-c1noc(-c2ccc(OC)c(OC)c2)n1	0.4
CC(C)CNC1CC(=O)N(c2ccc(C(C)C)cc2)C1=O (stereo not given)	-0.87
CCCCOC(=O)C1=C(C)NC2=C(C(=O)CCC2)C1c1cc(Br)c(O)c(OCC)c1 (stereo not given)	3.23*
Cc1c(O)ccc2c1OC(C)(C)CC2=O	0.83
COC(=O)C1C(c2ccc(Cl)cc2)C(C(=O)OC)S(=O)(=O)CS1(=O)=O (stereo not given)	-1.25
Nc1ccc(Cl)c(-c2nc3cc(Cl)ccc3o2)c1	1.81
COc1cc(/C=N/Nc2nc3ccccc3s2)cc(OC)c1OC	3.47*
NNC(=O)OC12CC3CC(CC(C3)C1)C2	-0.77
CCOC(=O)N1CCN(S(C)(=O)=O)CC1	3.54*
CCOc1ccc(-c2nc(C#N)c(NCc3ccc(Cl)cc3)o2)cc1	-0.81
O=C(c1cccnc1)N(c1ccc2oc(=O)sc2c1)S(=O)(=O)c1ccc(Br)cc1	10.9*
O=C(NC(=O)c1c(F)cccc1Cl)NN(Cc1c(F)cccc1Cl)c1ccccc1	-0.89
CCOc1ccc(N2C(=O)C3C(C(=O)OC)=NN(C(C)=O)C3C2=O)cc1 (stereo not given)	2.49
N#C/C(=N\Nc1ccc(C(F)(F)F)cc1)C(=O)C1CC1	0.92
Cc1ccc(C2=NN3C(C2)c2ccccc2OC3c2ccncc2)cc1 (stereo not given)	6.88*
Cn1c(Sc2cc(C(F)(F)F)nc3cc(C(C)(C)C)nn23)nnc1C(F)(F)F	-4.04
O=C1c2ccc([N+](=O)[O-])cc2C(=O)N1CNc1ccc(Cl)cc1	2.09
Nc1ccc2oc(-c3ccccc3)nc2c1	0.65
O=C(Nc1ccc(F)cc1)Nc1nc2ccccc2s1	0.83
Cc1ccc(S(=O)(=O)Nc2ccc(-c3cn4ccccc4n3)cc2)cc1	1.05
Cc1cc(Nc2ccccc2)n2ncnc2n1	-1.45
C=CCc1c(C)nc(SC)nc1Nc1ccc(C(=O)OCC)cc1	-0.05
Cn1cc(C2CC(=O)N(c3ccc(Br)cc3)C2=O)c2ccccc21 (stereo not given)	0.86
Cn1c2ccccc2c2nnc(SCC(=O)Nc3nnc(COc4ccccc4)s3)nc21	-0.34
CCOC(=O)Oc1ccc2c(=O)c(Oc3ccccc3Br)coc2c1	0.73
Cn1c2c(c(=O)n(C)c1=O)C(c1ccc(OC(=O)c3ccccc3)cc1)C1=C(N2)c2ccccc2C1=O (stereo not given)	7.1*

Screening data as filed in PubChem.
